Only some compounds are listed: those with a hit (about 3.9% of all), similar ones and a draw of the others.
HGIII-sPLA2 inh: Blocks human group III sPLA2 activity; Q9NZ20; QFRET BODIPY PC-A2 liposome hydrolysis, fluorescence; inhibition, % at 12.2 µM; hit rate 0.56% among 370,000; AID 743126;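 active = inhibition above mean plus 3 SD of compounds lying within the high and low control bounds, cut at about 19% in these data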
Yeast superoxide: yeast age-related superoxide inhibition as caloric restriction mimetic; S. cerevisiae aged cells, superoxide DHE fluorescence; stronger effect = lower value; superoxide response (% of plate mean), % at 10 µM; hit rate 0.18% among 330,000; AID 2690;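 active = superoxide response under a set limit, about three screen SD below normal, cut at about 65% in these data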;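 also: yeast aged for seven days with compound at 30 °C before DHE staining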
PLCb3 inh: inhibitors of human phospholipase C beta3. Q01970. Purified PLC-beta3, fluorogenic substrate, fluorescence. inhibition, % at 12.2 µM. hit rate 0.18% among 370,000. AID 720704; in the data active = inhibition above about 11%
HIF act: HIF pathway transcriptional activation; U2OS HRE-luciferase reporter, luminescence; normalized: DMSO 0%, desferrioxamine 100%; activation, % at 7.5 µM (by protocol); hit rate 0.32% among 300,000;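 active = mean activation of at least 10% of the iron chelator positive control signal, with at least half of replicates also reaching 10%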
AHR activator: activates the human aryl hydrocarbon receptor; P35869; AHR-responsive luciferase reporter cells, luminescence; activation, % at 5 µM; hit rate 2.5% among 320,000; in the data active = activation above about 47%
PLC-gamma1 inh: blocks human PLC-gamma1 enzyme activity | P19174 | purified PLC-gamma1, fluorogenic substrate, fluorescence | inhibition, % at 12.2 µM | hit rate 0.84% among 370,000; in the data active = inhibition above about 9.5%
Target sequence (P19174 whole entry, looked up): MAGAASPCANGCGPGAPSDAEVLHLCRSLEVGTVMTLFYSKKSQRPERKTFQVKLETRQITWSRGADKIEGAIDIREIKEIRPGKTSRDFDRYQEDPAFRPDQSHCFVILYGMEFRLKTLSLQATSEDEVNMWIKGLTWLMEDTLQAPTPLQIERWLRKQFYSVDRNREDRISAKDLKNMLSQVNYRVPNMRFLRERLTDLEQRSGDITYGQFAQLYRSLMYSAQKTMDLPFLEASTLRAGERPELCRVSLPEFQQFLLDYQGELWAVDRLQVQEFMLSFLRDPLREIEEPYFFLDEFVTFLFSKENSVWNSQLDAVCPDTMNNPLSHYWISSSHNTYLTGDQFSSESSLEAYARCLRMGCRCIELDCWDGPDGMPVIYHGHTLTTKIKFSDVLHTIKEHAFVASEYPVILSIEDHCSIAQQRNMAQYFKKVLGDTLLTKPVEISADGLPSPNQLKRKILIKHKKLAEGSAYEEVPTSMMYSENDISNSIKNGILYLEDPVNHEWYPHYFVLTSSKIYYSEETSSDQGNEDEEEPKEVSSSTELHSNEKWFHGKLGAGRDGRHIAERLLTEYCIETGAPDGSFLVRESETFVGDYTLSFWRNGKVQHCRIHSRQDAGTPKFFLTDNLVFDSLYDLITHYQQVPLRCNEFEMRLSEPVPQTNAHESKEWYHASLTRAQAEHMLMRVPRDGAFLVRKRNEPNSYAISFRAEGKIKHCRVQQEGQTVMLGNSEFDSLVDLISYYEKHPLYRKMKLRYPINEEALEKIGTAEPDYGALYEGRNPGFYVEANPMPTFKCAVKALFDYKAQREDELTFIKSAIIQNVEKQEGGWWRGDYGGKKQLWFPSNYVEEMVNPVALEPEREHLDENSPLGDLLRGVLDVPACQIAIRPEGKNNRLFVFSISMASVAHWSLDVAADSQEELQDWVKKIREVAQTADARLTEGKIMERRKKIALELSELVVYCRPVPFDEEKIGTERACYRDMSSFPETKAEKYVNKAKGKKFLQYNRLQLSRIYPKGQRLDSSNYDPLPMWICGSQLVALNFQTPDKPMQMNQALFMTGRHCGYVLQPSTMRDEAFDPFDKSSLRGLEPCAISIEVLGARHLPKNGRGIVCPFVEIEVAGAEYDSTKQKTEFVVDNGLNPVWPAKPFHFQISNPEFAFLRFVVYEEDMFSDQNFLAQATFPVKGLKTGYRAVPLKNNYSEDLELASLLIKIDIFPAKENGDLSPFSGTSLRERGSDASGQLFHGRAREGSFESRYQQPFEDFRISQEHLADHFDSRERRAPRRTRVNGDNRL
Hits are given with their value; i = inactive; nt = no result given.

SMILES | HGIII-sPLA2 inh | Yeast superoxide | PLCb3 inh | HIF act | AHR activator | PLC-gamma1 inh
CN(C)/N=C/C=C1\CC/C(=C\c2ccc(Br)cc2)C1=O | i | i | i | i | i | i
COc1cc(O)sc1C=Nc1ccc(Cl)cc1 | i | i | i | i | 48 | i
Cc1c(Br)c(-c2n[nH]c(=S)n2Cc2ccco2)nn1C | i | i | i | i | i | i
Cc1csc(NC(=O)CSc2nc(C(C)C)nc3ccccc23)n1 | i | i | i | i | i | i
CN1CCN(c2ccc([N+](=O)[O-])c(-n3nc(-c4ccccc4)c4ccccc4c3=O)c2)CC1 | i | i | i | i | i | 9.6
CCC(C)(C)NC(=O)C(c1ccc(OC)cc1)N(CC1CCCO1)C(=O)CCC(=O)Nc1cc(C)on1 (configuration not stated) | i | i | i | i | i | i
COC(=O)c1ccc(OCCOc2ccccc2C)cc1 | i | i | i | i | i | i
COc1cc(-c2noc(C)c2/C=C/c2ccc(N)cc2)cc(OC)c1OC | i | i | i | i | 70.7 | i
Cc1ccc(C(=O)N(C)[C@H]2C[C@H]3c4[nH]c5c(-c6cccc(C)c6)cccc5c4CCN3C[C@H]2[C@H](C)O)cc1 | i | nt | i | nt | nt | i
Oc1c(Cl)cc(Cl)cc1/C=C/c1ccc2cccc(O)c2n1 | i | i | i | i | 51 | i
COc1ccc(NC(=O)C(c2ccncc2)n2c(=O)c(-c3ccco3)nc3ccccc32)cc1 (configuration not stated) | i | nt | i | nt | nt | i
Cc1nc2sccn2c1-c1nc(-c2cc3ccccc3o2)cs1 | i | i | i | i | 54 | i
Cc1ccc(C)c(S(=O)(=O)N2CCC(c3nc4c(nnn4Cc4ccc(F)cc4)c(=O)[nH]3)CC2)c1 | i | i | i | nt | i | i
COc1ccc(/C=N/Nc2ncnc(Cl)c2N)cc1OC | i | i | i | i | i | i
CC1CCc2sc(C(=O)NCc3ccc(F)cc3)cc2C1 (configuration not stated) | i | i | i | i | i | i
C=CCn1c(=NC(=O)C2CC2)sc2cc(NC(C)=O)ccc21 | i | i | i | i | 62.0 | i
Cc1ccc(NC(=O)C2CCN(c3nnc(-n4cccc4)s3)CC2)cc1C | i | nt | i | nt | nt | i
C[C@@H]1CN([C@H](C)CO)C(=O)CCCn2nncc2CO[C@H]1CN(C)S(=O)(=O)c1ccccc1F | i | nt | i | nt | nt | i
Cc1ccc(NC(=O)CN(C)C(=O)CSc2nccn2C)cc1 | i | i | i | nt | i | 14
O=C(CSc1ccc(-c2ccccn2)nn1)N1CCCC1 | i | i | i | i | i | i
CN(C)/N=C/C=C1\CCC/C(=C/c2cccs2)C1=O | i | i | i | 10 | i | i
C/C(=N\Nc1cccc2cccnc12)c1ccc[nH]1 | i | i | i | i | 51.2 | i
COC(=O)[C@]12C[C@H](CC(=O)N3CCOCC3)C(=O)N(Cc3ccc(Cl)cc3Cl)C1=C[C@H](C(C)(C)C)O[C@@H]2C | i | nt | i | nt | nt | i
COC1=C[C@H](C(=O)NCc2ccc(Br)cc2)C(C)C(c2ccccc2)CC1=O (some centres not stated) | i | nt | i | nt | nt | i
CCOC(=O)N/N=C/c1ccc(N(CC)CC)cc1O | i | i | i | i | i | i
SMILES | HGIII-sPLA2 inh | Yeast superoxide | PLCb3 inh | HIF act | AHR activator | PLC-gamma1 inh
CCc1ccc(CN2CCC(Oc3ccc(C(=O)N4CCCC4)cc3)CC2)cc1 | i | i | i | i | i | i
COc1ccc(-n2cnc3ccccc32)cc1 | i | i | i | i | i | i
CCN(CC)CCn1c(=O)n(-c2ccc(Cl)cc2)c(=O)c2c3c(sc21)CN(C)CC3 | i | i | i | i | 89.8 | i
CCn1c(COc2ccccc2)nnc1SCc1ccc(C#N)cc1 | i | i | i | i | i | 9.6
COc1ccccc1-c1cc2ccccc2[nH]1 | i | i | i | i | 64.1 | i
Cc1ccc(NC(=O)CSc2nc3c([nH]c4ccccc43)c(=O)n2C)cc1 | i | i | i | i | 59.9 | i
COCCCNc1c2c3c(cccc3[nH]c1=O)C(=O)c1ccccc1-2 | i | i | i | nt | 69.7 | i
COc1ccc(CCNC(=O)CC2Nc3ccccc3NC2=O)cc1 (configuration not stated) | i | i | i | i | i | i
Cc1ccc(C2=NOC(=O)/C2=C\c2ccccc2)cc1 | i | i | i | 31 | i | i
CCC(=O)NCCc1nc2ccccc2n1CC(=O)c1ccccc1 | i | i | i | i | i | i
CCN(CC)c1ccc(N=Nc2ncn[nH]2)cc1 | i | i | 11.5 | i | i | i
CCOC(=O)c1sc(Nc2nc3cc4c(cc3s2)OCO4)cc1C | i | i | i | i | i | i
Cc1nc2ccccc2c2oc(C(=O)NC3CC3)cc12 | i | i | i | i | 65.0 | i

Assay outcomes as filed in PubChem.
